Source: PubChem BioAssay (National Center for Advancing Translational Sciences (NCATS))
Most compounds without a hit are left out; they make up all but 2.9% or so of the library.
GLP1R cytotox: cytotoxic in the GLP-1 receptor inverse agonist counter-screen; HEK293 cAMP-luciferase reporter cells, luminescence, 24 h; 410,000 tested, 0.13% active; Potency, µM (top dose mostly 38.3 µM), inactives show at the highest dose activity change, negative = inhibition, most hits filed as inhibitors;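 note: loss of luciferase light is scored as toxicity; potency is the fitted concentration of half-maximal effect; % is set by controls: 0 for no effect and ±100 for the full control effect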
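Compound-treated cells are incubated 24 hr at 37 deg C under 5% CO2 after a 12 hour attachment period, then luciferase detection reagent is added and luminescence is measured following 12 min at room temperature; lowered signal indicates toxicity.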
GLP-1R inv ag: acts as inverse agonist at human GLP-1 receptor. P43220. HEK293 GLP-1R CRE-luciferase, luminescence, 24 h; GLP-1R form is constitutively active. Potency, µM (highest dose often 38.3 µM), without a hit: at the highest dose activity change, negative = inhibition, hits mostly inhibitors. 410,000 tested, 1.6% active. AID 624417; note: potency is the fitted concentration of half-maximal effect; % is set by controls: 0 for no effect and ±100 for the full control effect; nearly all actives have a fitted effect of over 55% in size
Target sequence (P43220 whole entry, looked up): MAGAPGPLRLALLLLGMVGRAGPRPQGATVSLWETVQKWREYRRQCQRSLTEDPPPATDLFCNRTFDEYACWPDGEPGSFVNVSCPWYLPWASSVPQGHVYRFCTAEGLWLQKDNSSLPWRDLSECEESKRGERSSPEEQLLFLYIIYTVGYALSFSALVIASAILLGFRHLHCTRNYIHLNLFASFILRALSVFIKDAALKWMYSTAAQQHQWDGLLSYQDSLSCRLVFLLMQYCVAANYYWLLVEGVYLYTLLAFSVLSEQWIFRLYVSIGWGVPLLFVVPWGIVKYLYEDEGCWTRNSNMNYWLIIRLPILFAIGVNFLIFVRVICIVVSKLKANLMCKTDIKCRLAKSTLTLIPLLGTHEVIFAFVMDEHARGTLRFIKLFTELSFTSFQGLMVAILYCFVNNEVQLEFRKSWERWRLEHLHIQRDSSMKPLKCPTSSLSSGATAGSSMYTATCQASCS
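GLP-1R inverse agonism mode: basal reporter luminescence in engineered HEK293 cells measured after one day of compound exposure at 37 deg C, with a 12 min room-temperature detection step.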
LDHA inh: inhibitors of human lactate dehydrogenase A; purified LDHA, NADH/diaphorase-resazurin fluorescence; stronger effect = lower value; activity change, % (values are at about 110 or 230 µM); 480,000 tested, 0.15% active; AID 1347041; in the data active = activity change below about -30%; inconclusive = mostly about -25% to -30%;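 note: plate controls were DMSO wells for no effect and wells without enzyme for full effect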
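Enzyme activity of human lactate dehydrogenase 5 (2 nM; 0.06 mM NADH, 0.2 mM pyruvate, 5 min, RT) is measured via a resazurin/diaphorase fluorescence readout of residual NADH.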
GLP1R ag: agonists of human GLP-1 receptor. P43220. HEK293 GLP-1R CRE-luciferase, luminescence, 4-6 h; cells express a hypersensitive GLP-1R form. Potency, µM (doses to about 45.6 µM), for the others: at the top dose activation, hits mostly activators. 380,000 tested, 0.007% active. AID 624172; note: potency is the fitted concentration of half-maximal effect; % of control where 0% means no effect
ClpP mod: qHTS Assay for Activators of ClpP | ATP-dependent Clp protease proteolytic subunit (Bacillus subtilis (strain 168)), P80244 | purified B. subtilis ClpP, FRET peptide cleavage, 20 min | Potency, µM (doses to about 57.5 µM), without a hit: at the highest dose activity change, negative = active | 340,000 tested, 1.9% active | AID 651965, 2013; active = well fitted falling curve with a large enough effect; inconclusive = small, poorly fitted or top-dose-only effect; inactive = no such curve, though single readings can be large or run the other way; note: potency is the fitted concentration of half-maximal effect; the source files actives as falling curves though it sought activators and does not explain the sign; nearly all actives have a fitted effect of over 65% in size
Target sequence (P80244 whole entry, looked up): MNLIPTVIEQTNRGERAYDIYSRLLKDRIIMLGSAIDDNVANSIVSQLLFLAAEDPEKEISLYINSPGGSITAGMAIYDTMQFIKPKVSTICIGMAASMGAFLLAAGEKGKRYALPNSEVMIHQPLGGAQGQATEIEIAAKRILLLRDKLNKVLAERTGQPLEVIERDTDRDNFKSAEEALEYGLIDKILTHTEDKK
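FRET quenching reversal measured ClpP activation: 10 microg/mL B. subtilis ClpP at pH 8 with the FRET-FV decapeptide, read at 430 nm after 320 nm excitation. The 20-min minus 0-min signal was scaled between DMSO/no-enzyme wells and ADEP (5.8 microM final).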
p53 reactivation: restores transcriptional activity of mutant p53; H1299 p53-A138V BP100-luciferase reporter, luminescence, 24 h; Potency, µM (top dose mostly 92.2 µM), for inactives: top-dose activity change, positive = activation, usual class: activators; 320,000 tested, 0.063% active; note: potency is the fitted concentration of half-maximal effect; % of control where 0% means no effect; nearly all actives have a fitted effect of over 45% in size
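H1299 (p53-null), stable ts p53-A138V + BP100-Luc; 1000 cells/well, Opti-MEM/10% FBS; cpd 4 pt, 1:5; 24 h, 37 deg C, 5% CO2; detection reagent 10 min RT; luminescence.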
* hit, by the source's call; ? = inconclusive; . = not tested or not shown; ! = not confirmed by another sample. Unless noted, calls come from the whole dose curve; as a rule, active = well fitted curve in the direction sought with a large enough effect; inconclusive = small, poorly fitted or top-dose-only effect, or another doubt; inactive = no such curve, though single readings can be large; an effect the other way counts as inactive or inconclusive.

SMILES	GLP1R cytotox	GLP-1R inv ag	LDHA inh	GLP1R ag	ClpP mod	p53 reactivation
CN(c1ccc(F)cc1)S(=O)(=O)c1ccc2[nH]cc(C(=O)O)c(=O)c2c1	-7%	-1%	-30*	-14%	-21%	3%
Clc1ccccc1CNc1nc2ccccc2c2nc(-c3ccccc3)nn12	-6%	?	-6	.	-4%	.
Cc1ccc(C(=O)CC2(O)C(=O)N(Cc3ccc4c(c3)OCO4)c3ccccc32)cc1 (centres undefined)	-24%	-22%	-3	12%	16µM*	-5%
COc1ccc(CCNC(=O)COC(=O)CCC(=O)c2cccs2)cc1OC	4%	7%	-8	15%	.	7%
CC(=O)c1ccc(NS(=O)(=O)c2cc3[nH]c(=O)c(=O)[nH]c3cc2C)cc1	-27%	5%	0	.	-1%	.
CC(C)Oc1ccc(C(=O)Nc2ccc(-c3nc4ccccc4s3)cc2)cc1	-4%	3%	-2	.	-20%	.
Cc1cc(C)cc(NC(=O)COC(=O)c2ccc(CN3CCCC3=O)cc2)c1	-4%	-7%	-3	3%	-3%	0%
CCOn1c(-n2nc(C)cc2C)nc2ccccc2c1=O	-6%	4%	-7	-11%	0%	0%
O=C(c1ccco1)N1CCN(S(=O)(=O)N2CCOCC2)CC1	-22%	1%	-5	-3%	0%	-1%
CN(C)CCNc1nc2sc3c(c2c(=O)n1Cc1ccccc1)CCCCC3	?	1.1µM*	0	11%	.	2%
COc1ccc(-n2c(SCC(=O)N/N=C(\C)c3cccnc3)nc3ccccc3c2=O)cc1	7%	5%	-4	7%	32µM*	2%
c1ccc(N2CC3COc4ccccc4C3=N2)cc1 (centres undefined)	363%	?	-2	11%	25µM*	.
CC(C)Cc1nc2oc3c(Cl)ncnc3c2c2c1CCC2	2%	4%	-6	-1%	32µM*	-7%
CSc1nc(C)cc(C)c1S(=O)(=O)c1ccccc1C	-3%	5µM*	-1	-11%	-7%	7%
CCOC(=O)c1c(C2COc3ccccc3O2)csc1N (centres undefined)	13%	?	4	4%	-1%	-4%
Cc1ccc(-c2cc3nn(-c4ccccc4)c(N)c3c(=O)o2)cc1	-23%	0%	-16	11%	32µM*	7%
COc1ccc(-c2ccc3c(N)c(C(=O)NCc4ccc(C)cc4)sc3n2)cc1	28%	30%	-13	0%	11µM*	.
COc1cccc(C(=O)Nc2nc(-c3nnn(-c4ccccc4C(F)(F)F)c3C)ns2)c1	0%	5.6µM*	-5	.	-1%	.
CCc1nnc(NC(=O)c2ccc(NS(=O)(=O)c3ccccc3)cc2)s1	0%	0%	0	-2%	28µM*!	-3%
CCCOc1ccc(/C=N/Nc2ccccc2[N+](=O)[O-])c(O)c1	-21%	-47%	-6	-11%	1%	.
Cc1c(Cl)ccc2sc(N3CCN(C(=O)C4CC4)CC3)nc12	-2%	?	-3	.	-3%	.
Cc1cc(C)c(S(=O)(=O)Nc2ccc(-c3ccc(N4CCCCC4)nn3)cc2)cc1C	-8%	-7%	-3	.	-5%	.
Clc1ccc(-c2ncc(-c3ccccc3)o2)cc1	.	.	1	.	.	.
CC1CCCN(CCCNC(=O)c2coc3nc4ccccc4nc23)C1 (centres undefined)	34%	5%	-8	5%	13µM*	-1%
O=C(CN1CCCCCC1)Nc1nc(-c2ccccc2)cc(-c2ccccc2)n1	.	.	-3	.	.	.
SMILES	GLP1R cytotox	GLP-1R inv ag	LDHA inh	GLP1R ag	ClpP mod	p53 reactivation
CCOC(=O)C1(Cc2cccc(Cl)c2)CCCN(C(=O)c2cnn(CC)c2)C1 (centres undefined)	-3%	7%	-6	-1%	32µM*	.
CCN1C2=NCCCN2c2cc(C)c(C)cc21	2%	-16%	-2	0%	28µM*	-9%
CCOc1c(Cl)cc(C(=O)Nc2ccccc2-c2ccccc2)cc1Cl	38%	8.9µM*	3	-6%	-17%	5%
CN1CCN(CC(=O)NN(Cc2ccccc2)c2ccccc2)CC1	-3%	5%	-44*	4%	-2%	-2%
O=C(Cn1ncc2c3ccccc3n(Cc3ccc(F)cc3)c2c1=O)N1CCN(c2ncccn2)CC1	-14%	13µM*	2	0%	?	1%
c1csc(CNC2C3CC4CC(C3)CC2C4)c1 (centres undefined)	.	.	0	.	.	.
C=CCNc1nc(NCCN2CCOCC2)nc(OC)n1	18%	11%	-3	1%	-19%	-5%
COCCNC(=S)N/N=C(\C)c1ccccc1F	?	?	-3	7%	.	8%
COc1ccc(C2=Nc3ccccc3N(C(=O)c3ccc(C(F)(F)F)cc3)C2C(=O)NCc2ccccc2)cc1 (centres undefined)	17%	6.3µM*	-6	.	-11%	.
CC1CCc2c(sc(NC(=O)c3cccs3)c2C(=O)O)C1 (centres undefined)	-17%	-30%	-40*	0%	-5%	?
COc1ccc(C2c3c(n(C)c4ccccc34)C(=O)N2CC(=O)Nc2ccc(F)cc2)cc1 (centres undefined)	0%	-8%	-8	.	?	.
COCc1cc(C)nc(NCCO)c1C#N	-1%	20%	-9	-9%	32µM*	.
COC(=O)c1ccc(/C=N/n2cnnc2)cc1	-4%	0%	1	-2%	1%	-3%
CCCC(NC(=S)NCC1CCCO1)C12CC3CC(CC(C3)C1)C2 (centres undefined)	?	5.6µM*	-3	13%	-2%	1%
COc1ccc2oc(C(=O)OC(C)C(=O)NC3(C#N)CCCCC3)c(C)c2c1 (centres undefined)	16%	17%	-2	15%	25µM*	-3%
COc1ccc(C(=O)Nc2cccc(OC(=O)c3ccc(C)c(C)c3)c2)cc1	-30%	?	4	-20%	-3%	?
Fc1ccc(Oc2nc(-c3ccccn3)nc3ccccc23)cc1	?	2.8µM*	2	12%	.	11%
O=C(CCl)NCC12CC3CC(CC(C3)C1)C2	.	.	2	.	.	.
